Data taken from PubChem BioAssay (Tox21).
The source made the active and inactive calls. Calls follow the shape of the dose curve; as a rule, active = well fitted curve in the direction sought with a large enough effect in the repeat runs; inconclusive = weak or mixed curves; inactive = flat fitted curve, though single readings scatter.

test: qHTS assay to test for compound auto fluorescence at 460 nm (blue) in HEK293 cell free culture (AID 720681); conditions: cell-free medium, autofluorescence 405/460 nm (blue); series mostly up to 91.3 µM
Text: U.S. Tox21 Program National Center for Advancing Translational Sciences [NCATS] NIH Chemical Genomics Center [NCGC] U.S. Environmental Protection Agency [EPA] National Institutes of Environmental Health Sciences [NIEHS] National Toxicology Program [NTP] U.S. Food and Drug Administration [FDA] Tox21 Assay Overview: Compound auto fluorescence often interferes with screening of the compound library against various biological targets and signaling pathways. Some of these compounds may have fluorophoric properties. Such properties may interfere with the assay outputs resulting in false positives and/or negatives. To decrease such complications and ensure the compound activities are relevant in terms of biological response, the Tox21 10K compound library was screened for auto fluorescence. From the fluorophores used as reporter signals in our screening assays, the auto fluorescence equivalencies of compounds against three fluorophores have been evaluated: Triamterene, Fluorescein and Rose Bengal sodium for blue, green and red fluorescence, respectively. The fluorescence intensities were measured using Excitation/Emission wavelengths at 405/460nm, 485/535nm and 540/590nm for blue, green and red labels, respectively. This assay includes the blue fluorescence data.
Tox21 Assay Protocol Summary: 5 uL of culture medium (DMEM containing 10% FBS) per well was dispensed into black wall/clear bottom 1536-well plates using a Multidrop Combi Dispenser (ThermoFisher Scientific, Waltham, MA). After 23 nL compound or DMSO vehicle was transferred into assay plate by a pintool work station (Kalypsys, San Diego, CA), fluorescence intensities in the assay plates were measured by an Envision (PerkinElmer, Shelton, CT) plate reader using three labels for measuring blue, green and red fluorescence at […] 460, 535 and 590nm respectively.
% is scaled to controls: 0 for no effect and ±100 for the full control effect.

| Structure (SMILES) | outcome | fluorescence, % of fluorescent control |
| --- | --- | --- |
| CSc1cnccn1 | inactive | – |
| CCOC(CN1CCN(CC(C)C(=O)c2ccccc2)CC1)c1ccccc1 (stereo not given) | inactive | – |
| C=C(C)C1CC=C(C)C(=O)C1 (stereo not given) | inactive | – |
| O=C=NCC1CCCC(CN=C=O)C1 (stereo not given) | inactive | – |
| COc1cc2c(cc1OC)C(=O)C(CC1CCN(Cc3ccccc3)CC1)C2 (stereo not given) | inactive | – |
| CC(=O)C1C(=O)C=C(C)OC1=O (stereo not given) | inactive | – |
| C=CC(=O)CCCCC | inactive | – |
| Cn1nnc2c(C(N)=O)ncn2c1=O | inactive | – |
| C[C@H]1[C@@H](c2ccccc2)NC(=O)N1C | inactive | – |
| O=NN(CCCl)C(=O)NC1CCCCC1 | inactive | – |
| CC1=C(C(=O)O)N2C(=O)[C@@H](NC(=O)[C@H](N)c3ccccc3)[C@H]2SC1 | inactive | – |
| C/C=C(\C)C(C)=O | inactive | – |
| c1ccc2cnccc2c1 | inactive | – |
| CC(C)[C@H]1CC[C@H](C)C[C@@H]1O | inactive | – |
| CCO | inactive | – |
| Fc1ccccc1 | inactive | – |
| CCCC(CC)c1ccccc1 (stereo not given) | inactive | – |
| O=C[O][Al]([O]C=O)[O]C=O | inactive | – |
| c1ccc(B(c2ccccc2)c2ccccc2)cc1 | inactive | – |
| COC(C)(OC)OC | inactive | – |

| Structure (SMILES) | outcome | fluorescence, % of fluorescent control |
| --- | --- | --- |
| O=C(CCCCC(=O)Nc1c(I)cc(I)c(C(=O)O)c1I)Nc1c(I)cc(I)c(C(=O)O)c1I | inactive | – |
| CCC(C)C(=O)OCCc1ccccc1 (stereo not given) | inactive | – |
| C=CC(=O)OCC1CCCO1 (stereo not given) | inactive | – |
| Cc1ccc(N)cc1S(=O)(=O)O | inactive | – |
| c1ccc(-c2nn[nH]n2)cc1 | inactive | – |
| CC(C)OC(=O)OCOP(=O)(CO[C@H](C)Cn1cnc2c(N)ncnc21)OCOC(=O)OC(C)C | inactive | – |
| CCC(=O)c1c(O)cc(O)cc1O | inactive | – |
| ONc1ccccc1 | inactive | – |
| O=C(O)[C@H](O)c1ccccc1 | inactive | – |
| C[C@]12CCC(=O)C=C1CC[C@H]1[C@@H]3CC[C@](O)(C(=O)CO)[C@@]3(C)C[C@H](O)[C@@]12F | inactive | – |
| C=CCCCCCCCC | inactive | – |
| CCCC(=O)Nc1ccc(OCC(O)CNC(C)C)c(C(C)=O)c1 (stereo not given) | – | 0.175% [at 18.6 µM] (inactive) |
| NCc1ccc(S(N)(=O)=O)cc1 | – | 0.104% [at 18.6 µM] (inactive) |
| C=CCSSCCC | inactive | – |
| OC[C@H]1O[C@@H](O[C@@H]2[C@@H](CO)O[C@](O)(CO)[C@H]2O)[C@H](O)[C@@H](O)[C@H]1O | inactive | – |
| CN1C[C@@H]2C[C@H]1CN2c1cc2c(cc1F)c(=O)c(C(=O)O)cn2C1CC1 | inactive | – |
| CC12CCC(C1)C(C)(C)C2O (stereo not given) | inactive | – |
| Cc1c(Cl)cccc1Cl | inactive | – |
| CCC[C@@H]1C[C@@H](C(=O)N[C@@H]([C@H]2O[C@H](SC)[C@H](O)[C@@H](O)[C@H]2O)[C@@H](C)O)N(C)C1 | inactive | – |
| CCC/C=C(\C=O)CC | inactive | – |
